{"source": "PubChem BioAssay AID1224852", "about": "(National Center for Advancing Translational Sciences (NCATS), 2016)", "note": "Records with an inconclusive call do not appear. The source made the active and inactive calls. Calls come from the whole dose curve; as a rule, active = well fitted curve in the direction sought with a large enough effect (not every such curve was filed as active); inconclusive = small, poorly fitted or top-dose-only effect, or effect the other way, or another doubt; inactive = no such curve, though single readings can be large or run the other way.", "data": [{"assay": "Cell viability assay for measurement of the protective activity of small molecules against cell death caused by Zika virus infection in human neural progenitor cells (hNPCs)", "settings": "hNPC ZIKV-induced death protection, ATP luminescence, 72 h; series mostly up to 46.1 µM", "excerpt": "National Center for Advancing Translational Sciences [NCATS] Johns Hopkins University School of Medicine Florida State University Assay Overview: Zika virus infection causes cell death in certain cell types including human neural progenitor cells (hNPCs), astrocytes, and astrocytoma cell line (SNB-19). This cell viability assay measures the ATP content (level) in human neural progenitor cells (hNPCs) using a luminescence readout that is proportional to viable cell numbers. Decrease in the luminescence signal after Zika virus infection indicates the cell death caused by Zika virus. Small molecule inhibitors […] the decreased luminescence signal after Zika virus infection, indicating the protective effect of that small molecule on the cell death caused by Zika virus infection. This observed protective effect of small molecules against Zika virus induced cell death may result from inhibition of virus replication or cellular response to the virus infection.\nAssay Protocol Summary: The medium for hNPCs consists of DMEM/F12, N2 supplement (ThermoFisher, Cat.# 17502048), NEAA (ThermoFisher, Cat. # 11140050), 2 ug/ml heparin, 2 uM cyclopamine, and B27 (ThermoFisher, Cat. # 17504044). The ATP content assay kit (PerkinElmer, Cat.# 6016731) was used to determine cell viability. The reagent was reconstituted and prepared as described by the manufacturer. Cells were seeded in 384- or 1536-well assay plates and cultured at 37 C with 5% CO2 for 16 to 20 hours. The typical cell seeding density in the 1536-well plate assay is 350 cells/well in 3 ul medium for hNPCs in the tissue cultured treated/PDL coated plates. Compounds were added to cells and incubated for one hour before addition of ZIKV solution to cells (2 FFU/cell). After incubation at 37 C with 5% CO2 for 72 hours, the reagent mixture of the ATP content assay kit was added to each well, followed by incubation at room temperature for 10 minutes. The luminescence intensity of the assay plates was measured using a ViewLux plate reader (PerkinElmer). […] The percentage inhibitions of the decreased cell viability by small molecule inhibitors were then calculated.", "values": [{"smiles": "C[C@@H](O[C@H]1OCCN(Cc2n[nH]c(=O)[nH]2)[C@@H]1c1ccc(F)cc1)c1cc(C(F)(F)F)cc(C(F)(F)F)c1", "outcome": "inactive"}, {"smiles": "CC(=O)Oc1cccc2c1C(=O)c1c(OC(C)=O)cc(C(=O)O)cc1C2=O", "outcome": "inactive"}, {"smiles": "CN(C)c1ccc(N=NS(=O)(=O)O)cc1", "outcome": "inactive"}, {"smiles": "Cc1csc(NC(=O)c2sc3nc4c(c(C(F)(F)F)c3c2N)CCC4)n1", "outcome": "inactive"}, {"smiles": "CN(C)c1ccc(C(=C2C=CC(=[N+](C)C)C=C2)c2ccccc2)cc1", "outcome": "inactive"}, {"smiles": "O=C(/C=C/c1ccccc1)NCCO", "outcome": "inactive"}, {"smiles": "O=C1c2ccccc2C(=O)c2c1ccc(O)c2O", "outcome": "inactive"}, {"smiles": "CC(C)c1ccc2oc3nc(N)c(C(=O)O)cc3c(=O)c2c1", "outcome": "inactive"}, {"smiles": "CCC(C(=O)O)c1ccc(N2Cc3ccccc3C2=O)cc1", "note": "(stereo not given)", "outcome": "inactive"}, {"smiles": "CCCCCCCCCCCC(=O)[O][Sn]([CH2]CCC)([CH2]CCC)[O]C(=O)CCCCCCCCCCC", "outcome": "inactive"}, {"smiles": "C[C@@H](N)c1ccc(C(=O)Nc2ccnc3[nH]ccc23)cc1", "outcome": "inactive"}, {"smiles": "O=C(Nc1cc2cc[nH]c2cn1)c1ccccc1", "outcome": "inactive"}, {"smiles": "O=C(O)c1cccc(-c2noc(-c3ccccc3F)n2)c1", "outcome": "inactive"}, {"smiles": "CCN1/C(=C/C=C/c2sc3ccccc3[n+]2CC)Sc2ccccc21", "outcome": "inactive"}, {"smiles": "CN(C)c1ccc(/C=C2\\C(=O)Nc3ccccc32)cc1", "outcome": "inactive"}, {"smiles": "CC(=O)OC(C)OC(=O)C(C)c1ccc(-c2ccccc2)c(F)c1", "note": "(stereo not given)", "outcome": "inactive"}, {"smiles": "CN(C)c1cc(NC(=O)CNC(C)(C)C)c(O)c2c1C[C@@H]1C[C@H]3[C@H](N(C)C)C(=O)C(C(N)=O)=C(O)[C@@]3(O)C(=O)C1=C2O", "outcome": "inactive"}, {"smiles": "CCOCCOC(=O)/C=C/c1ccc(OC)cc1", "outcome": "inactive"}, {"smiles": "NC(=O)c1cccc2[nH]c(-c3ccc([C@H]4CCCN4)cc3F)nc12", "outcome": "inactive"}, {"smiles": "Cc1cc(O)c2c(c1)C(=O)c1cc(O)cc(O)c1C2=O", "outcome": "inactive"}, {"smiles": "Cc1cccc(C#Cc2ccccc2)n1", "outcome": "inactive"}, {"smiles": "O=C1NC(=O)C(=Cc2ccc(-c3ccc(F)cc3)o2)S1", "outcome": "inactive"}, {"smiles": "Nc1ccc(N=Nc2ccccc2)c(N)n1", "outcome": "inactive"}, {"smiles": "CCCSc1ccc2nc(NC(=O)OC)[nH]c2c1", "outcome": "inactive"}, {"smiles": "O=C1c2ccccc2-[n+]2ccc3c([nH]c4ccccc43)c21", "outcome": "inactive"}, {"smiles": "Cc1c(N)c(=O)n(-c2ccccc2)n1C", "outcome": "inactive"}, {"smiles": "CC(C)(C)COc1ccc(-n2cc(C(=O)O)cn2)cc1C#N", "outcome": "inactive"}, {"smiles": "O=C(Nc1ccc(OC(F)(F)F)cc1)c1sccc1NCc1ccnc2ccccc12", "outcome": "inactive"}, {"smiles": "CC=CC[C@@H](C)C(=O)[C@H]1C(=O)N[C@@H](C(C)C)C(=O)N(C)CC(=O)N(C)[C@@H](CC(C)C)C(=O)N[C@@H](C(C)C)C(=O)N(C)[C@@H](CC(C)C)C(=O)N[C@@H](C)C(=O)N[C@H](C)C(=O)N(C)[C@@H](CC(C)C)C(=O)N(C)[C@@H](CC(C)C)C(=O)N(C)[C@@H](C(C)C)C(=O)N1C", "outcome": "inactive"}, {"smiles": "NC(N)=NN=C(/C=C/c1ccc([N+](=O)[O-])o1)/C=C/c1ccc([N+](=O)[O-])o1", "outcome": "inactive"}, {"smiles": "O=c1cc(-c2ccccc2)oc2cc(O)c(O)c(O)c12", "outcome": "inactive"}, {"smiles": "O=c1c2ccccc2nc2n1CCc1c-2[nH]c2ccccc12", "outcome": "inactive"}, {"smiles": "[O-][n+]1ccccc1SSc1cccc[n+]1[O-]", "outcome": "inactive"}, {"smiles": "O=c1[nH]nc(Sc2ncc([N+](=O)[O-])s2)n1-c1ccc2c(c1)OCCO2", "outcome": "inactive"}, {"smiles": "C=CCCCCCCCCC(=O)O", "outcome": "inactive"}, {"smiles": "O=c1oc2cc(O)ccc2s1", "outcome": "inactive"}, {"smiles": "COCCn1c2c([n+](Cc3cnccn3)c1C)C(=O)c1ccccc1C2=O", "outcome": "inactive"}, {"smiles": "c1ccc2[nH]c(-c3cscn3)nc2c1", "outcome": "inactive"}, {"smiles": "CCCCC1C(=O)N(c2ccccc2)N(c2ccc(O)cc2)C1=O", "note": "(stereo not given)", "outcome": "inactive"}, {"smiles": "Oc1cc(O)cc(/C=C/c2ccc(O)c(O)c2)c1", "outcome": "inactive"}]}]}
